Compound activity deposited in PubChem by National Center for Advancing Translational Sciences (NCATS).
L3MBTL1 inh: inhibitors of human L3MBTL1 | Q9Y468 | AlphaScreen L3MBTL1–H3K9me1 peptide binding | Potency, µM (series often up to 57.1 µM), for the others: top-dose activity, negative = inhibition, actives largely listed as inhibitors | 230,000 compounds, 0.66% hits; further: potency means the concentration at half of the fitted maximal effect; on the % scale 0 is the no-effect control and ±100 the full control effect; nearly all actives have a fitted effect of over 60% in size
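AlphaScreen proximity signal between nickel-chelate acceptor and streptavidin donor beads (final 10 ug/mL) reports binding of 50 nM L3MBTL1 to 75 nM biotin-H3 K9me1 peptide; complex incubated with compounds 30 min at room temperature; cefsulodin titration as control.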
G9a inh: blocks human histone lysine methyltransferase G9a; Potency, µM (series often up to 102 µM), without a hit: at the highest dose activity, negative = inhibition, usual class: inhibitors; G9a H3K9 monomethylation, AlphaScreen, 2 h; 350,000 compounds, 8.8% hits; Q96KQ7; AID 504332; further: potency means the concentration at half of the fitted maximal effect; on the % scale 0 is the no-effect control and ±100 the full control effect; nearly all actives have a fitted effect of over 75% in size
Target sequence (Q96KQ7 913-1193 limits assumed): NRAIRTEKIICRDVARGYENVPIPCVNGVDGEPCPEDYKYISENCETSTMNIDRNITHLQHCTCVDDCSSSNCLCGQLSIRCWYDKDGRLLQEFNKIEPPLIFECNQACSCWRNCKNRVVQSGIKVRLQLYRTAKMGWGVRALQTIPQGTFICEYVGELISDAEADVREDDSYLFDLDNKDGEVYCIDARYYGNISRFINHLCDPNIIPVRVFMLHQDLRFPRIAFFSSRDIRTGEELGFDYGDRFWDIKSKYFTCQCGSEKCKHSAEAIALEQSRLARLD
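G9a (20 nM) was preincubated 15 min with compound, then reacted 2 h at room temperature with 500 nM biotin-H3K9 peptide and 20 µM SAM. Monomethyl-H3K9 detected by AlphaScreen using anti-H3K9me1 antibody.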
BAZ2B block: BAZ2B (human) inhibition; Q9UIF8; Potency, µM (top dose mostly 114 µM), inactives show top-dose activity change, negative = inhibition, most hits filed as inhibitors; AID 504333; 360,000 compounds, 4.4% hits; AlphaScreen BAZ2B-H3K14Ac peptide displacement; further: potency means the concentration at half of the fitted maximal effect; on the % scale 0 is the no-effect control and ±100 the full control effect; nearly all actives have a fitted effect of over 60% in size
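AlphaScreen luminescence quantifies BAZ2B engagement of H3K14Ac peptide; the protein and biotinylated peptide are both at 50 nM final, buffer PBS pH 7.4 with 0.01% Tween-20, all steps at room temperature.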
HP1b binding inh: inhibitors of HP1-beta chromodomain binding to methylated histone tails | AlphaScreen HP1-beta / biotin-H3K9me3 peptide binding | P83916 | Potency, µM (titrated, usually from 114 µM), for the others: at the top dose activity change, negative = inhibition, most hits filed as inhibitors | AID 540317 | 390,000 compounds, 0.56% hits; further: potency means the concentration at half of the fitted maximal effect; nearly all actives have a fitted effect of over 70% in size
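Compound inhibition of the preformed complex between 50 nM HP1-beta and 50 nM biotinylated H3K9me3 peptide was read by AlphaScreen. Buffer was PBS pH 7.4 with 0.01% Tween-20. Incubations ran 30 min at room temperature, with 10 ug/mL donor/acceptor beads.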
PI5P4K alpha inh: blocks human PI5P4K alpha kinase activity. max response, %. AID 652105. 330,000 compounds, 1.2% hits. PI5P4Kalpha enzyme, ADP-Glo luminescence, 60 min; hits give low values; active means max response of -50% or lower; inconclusive means between -30% and -50%; inactive means -30% or higher; further: value at the top dose of about 77 µM; on the % scale 0 is the no-effect control and ±100 the full control effect
Target sequence (P48426 whole entry, looked up): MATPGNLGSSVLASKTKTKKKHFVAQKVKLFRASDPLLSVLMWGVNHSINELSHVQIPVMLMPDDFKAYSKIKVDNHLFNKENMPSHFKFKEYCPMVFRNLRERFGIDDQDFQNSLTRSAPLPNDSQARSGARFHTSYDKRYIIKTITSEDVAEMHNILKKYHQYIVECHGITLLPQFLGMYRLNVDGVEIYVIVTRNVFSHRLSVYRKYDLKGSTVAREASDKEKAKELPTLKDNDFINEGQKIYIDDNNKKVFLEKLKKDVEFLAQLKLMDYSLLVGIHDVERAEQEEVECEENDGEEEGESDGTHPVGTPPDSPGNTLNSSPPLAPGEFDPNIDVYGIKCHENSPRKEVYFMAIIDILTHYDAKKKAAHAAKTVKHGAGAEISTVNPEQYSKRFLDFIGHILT
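Luminescence from ADP-Glo served as readout of PI5P4Kalpha activity in a qHTS format. Reaction: enzyme, substrate, compound, ATP at 5 microM final, 60 min at RT.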
JMJD2A Tudor inh: inhibitors of human JMJD2A Tudor domain | O75164 | AlphaScreen JMJD2A-Tudor / H3K4me3 peptide binding | Potency, µM (titrated, usually from 114 µM), for the others: at the top dose activity change, negative = inhibition, hits mostly inhibitors | 390,000 compounds, 4.4% hits; further: potency means the concentration at half of the fitted maximal effect; on the % scale 0 is the no-effect control and ±100 the full control effect; nearly all actives have a fitted effect of over 50% in size
The depositor's hits bear a star; [ ] = remark or other dose. The list is not random: actives were taken first. Their share in the collection is about 11%. Unless noted, the call rests on the fitted dose curve; in most records, active means well fitted inhibition curve with a large enough effect; inconclusive means small, poorly fitted or top-dose-only effect; inactive means no such curve, though single readings can be large or run the other way.

What do the screens show for `CCN(CCNC(=O)C1CCN(Cc2nc(-c3ccc(Cl)cc3)oc2C)CC1)c1ccccc1`?
L3MBTL1 inh: inconclusive; G9a inh: inconclusive; BAZ2B block: 14.1µM*; HP1b binding inh: inconclusive; PI5P4K alpha inh: -1.1; JMJD2A Tudor inh: 50.1µM*

Results for CC(=O)Nc1ccc(-c2csc(NC(=O)Cc3ccccc3F)n2)cc1 ?
G9a inh: 39.8µM*; BAZ2B block: -27.6%; HP1b binding inh: -15.9%; PI5P4K alpha inh: inconclusive; JMJD2A Tudor inh: -29.1%

How did CN(C(=O)COC(=O)CSc1ccc([N+](=O)[O-])cc1)c1ccccc1 do in these assays?
L3MBTL1 inh: -1.4%; G9a inh: -25.3%[59 µM]; BAZ2B block: -0.6%; HP1b binding inh: inconclusive; PI5P4K alpha inh: -16.4; JMJD2A Tudor inh: 79.4µM*

Results for Cc1nc(N)sc1-c1csc(NCc2ccccc2)n1 ?
L3MBTL1 inh: -4.1%; G9a inh: 10µM*; BAZ2B block: 31.6µM*; HP1b binding inh: -48.7%; PI5P4K alpha inh: inconclusive; JMJD2A Tudor inh: inconclusive

Results for CC1(C)C(=O)NCCN1C(=O)CC1C(=O)NCCN1Cc1cccc(C(F)(F)F)c1 (stereo unspecified) ?
G9a inh: 44.7µM*; BAZ2B block: -14.8%; HP1b binding inh: 34.7%; PI5P4K alpha inh: -2.2; JMJD2A Tudor inh: -10.7%

What do the screens show for `Cc1ccc(NC(=O)C2C3C=CC(O3)C2C(=O)O)cc1C` (stereo unspecified)?
L3MBTL1 inh: 0.1%[2.29 µM]; G9a inh: 2.8%[0.501 µM]; BAZ2B block: 89.1µM*; HP1b binding inh: 32.8%; PI5P4K alpha inh: -1.0; JMJD2A Tudor inh: -9.6%

Results for Cc1ccc(-c2csc(N(CCCN3CCOCC3)C(=O)c3ccco3)n2)cc1 ?
L3MBTL1 inh: -10.2%; G9a inh: inconclusive; BAZ2B block: inconclusive; HP1b binding inh: 0.5%; JMJD2A Tudor inh: -34.5%

How did C/C(=N\Nc1ncc(Cl)cc1Cl)c1ccccn1 do in these assays?
L3MBTL1 inh: -23.3%; G9a inh: 44.7µM*; BAZ2B block: 22.4µM*; HP1b binding inh: 12.4%; PI5P4K alpha inh: -4.5; JMJD2A Tudor inh: inconclusive

How did Cc1cccc(/C=C2/Sc3ccc(C(=O)NCCCN4CCOCC4)cc3NC2=O)c1 do in these assays?
G9a inh: 1.5%[59 µM]; BAZ2B block: inconclusive

What do the screens show for `CCc1nc2nc(C)c(NS(=O)(=O)c3ccc(F)c(C)c3)c(=O)n2[nH]1`?
G9a inh: -33.0%[59 µM]; BAZ2B block: 3.4%; HP1b binding inh: 36.9%; JMJD2A Tudor inh: -10.6%

Results for O=C(COC(=O)CCc1nc2ccccc2s1)Nc1ccc(S(=O)(=O)N2CCOCC2)cc1 ?
L3MBTL1 inh: -3.7%; G9a inh: 56.2µM*; BAZ2B block: -2.8%; HP1b binding inh: 17.1%; PI5P4K alpha inh: -8.6; JMJD2A Tudor inh: -16.1%

Results for FC(F)(F)C(F)(F)c1nnc2ccc(-n3ccnc3)nn12 ?
G9a inh: -35.9%; BAZ2B block: -2.4%; HP1b binding inh: 37.6%; PI5P4K alpha inh: 2.2; JMJD2A Tudor inh: -8.3%

Results for CC(C)(C)OC(=O)NC(Cc1ccccc1)C(=O)NC1COC2CC(n3ccc(=O)[nH]c3=O)OC12 (stereo unspecified) ?
HP1b binding inh: inconclusive; JMJD2A Tudor inh: -0.7%

Results for COc1cc(C(=O)Nc2cccc(S(=O)(=O)N3CCCC3)c2)cc(OC)c1C ?
L3MBTL1 inh: -9.6%; G9a inh: 31.6µM*; BAZ2B block: -37.7%; HP1b binding inh: 5.6%; PI5P4K alpha inh: 10.3; JMJD2A Tudor inh: -29.3%

What do the screens show for `CCOC(=O)C(=O)Cc1nc2ccccc2s1`?
L3MBTL1 inh: -0.4%; G9a inh: 50.1µM*; BAZ2B block: inconclusive; HP1b binding inh: 13.7%; PI5P4K alpha inh: 2.7; JMJD2A Tudor inh: -29.5%

How did O=C(Nc1nc2c(s1)CN(Cc1ccccc1)CC2)c1c(F)cccc1F do in these assays?
L3MBTL1 inh: -7.4%; G9a inh: 8.91µM*; HP1b binding inh: -8.1%; PI5P4K alpha inh: -26.6; JMJD2A Tudor inh: 50.1µM*

What do the screens show for `CNc1cc2c(cc1S(=O)(=O)Nc1ccc(C)c(C)c1)CCC(=O)N2`?
JMJD2A Tudor inh: -17.0%

Results for COc1ccccc1CNS(=O)(=O)c1cc(C(=O)Nc2cccc(C(F)(F)F)c2)ccc1F ?
G9a inh: 9.5%[59 µM]; BAZ2B block: 4.0%; HP1b binding inh: 19.1%; JMJD2A Tudor inh: -15.0%

What do the screens show for `S=C(Nc1cccc(Cl)c1)NC1CCCCC1`?
L3MBTL1 inh: 1.5%; G9a inh: 44.1%; BAZ2B block: 3.6%; HP1b binding inh: 49.0%; PI5P4K alpha inh: 2.5; JMJD2A Tudor inh: -3.8%

Results for Oc1ccc(N=Nc2c(O)ccc3ccccc23)cc1 ?
L3MBTL1 inh: 17.8µM*; G9a inh: 8.91µM*; BAZ2B block: 6.31µM*; HP1b binding inh: inconclusive; JMJD2A Tudor inh: 10µM*

What do the screens show for `O=C(c1cccc(-n2cccc2)c1)N1CCN(S(=O)(=O)c2ccccc2Br)CC1`?
L3MBTL1 inh: -2.3%; G9a inh: 44.7µM*; BAZ2B block: -33.2%; HP1b binding inh: -6.1%; PI5P4K alpha inh: 7.3; JMJD2A Tudor inh: -20.7%

What do the screens show for `CC(=O)Nc1ccc(S(=O)(=O)NCC(CCC(=O)O)C(F)(F)F)cc1` (stereo unspecified)?
L3MBTL1 inh: 4.0%; G9a inh: -1.2%; BAZ2B block: -13.3%; HP1b binding inh: -3.3%; PI5P4K alpha inh: inconclusive; JMJD2A Tudor inh: 15.8µM*

Results for COc1ccccc1Cc1nc2ccccc2nc1SCC(=O)Nc1c(C)cccc1C ?
G9a inh: 57.8%[59 µM]; BAZ2B block: 16.1%; HP1b binding inh: 21.9%[57 µM]; JMJD2A Tudor inh: -14.3%

Results for Cc1ccc(NC(=O)CSc2nnc3nc(C)cc(C)n23)cc1 ?
G9a inh: -1.1%[59 µM]; BAZ2B block: 8.8%; HP1b binding inh: 59.1%; JMJD2A Tudor inh: -5.5%

How did O=c1c2cc(Br)ccc2[nH]c(=S)n1Cc1ccccn1 do in these assays?
L3MBTL1 inh: 4.6%; G9a inh: 7.94µM*; BAZ2B block: -3.6%; HP1b binding inh: 47.2%; PI5P4K alpha inh: -6.2; JMJD2A Tudor inh: -8.1%

Results for CN(C(=O)Cn1cc(S(=O)(=O)N2CCN(c3ccccc3F)CC2)c2ccccc2c1=O)c1ccc(Cl)cc1 ?
G9a inh: -5.1%[59 µM]; BAZ2B block: -12.9%; HP1b binding inh: 19.9%; JMJD2A Tudor inh: -10.6%

What do the screens show for `Cc1cccc(OCC(=O)OCc2cc(=O)n3nc(-c4cccs4)sc3n2)c1`?
G9a inh: 14.8%[59 µM]; BAZ2B block: -15.3%; HP1b binding inh: 28.5%; JMJD2A Tudor inh: -31.7%
